Screening results (PubChem)
ELG1 genotoxic: induces genotoxicity in HEK293T cells with luciferase-tagged ELG1; Potency, µM (doses to about 46 µM), inactives show top-dose activity change, positive = activation, hits mostly activators; HEK293T ELG1-luciferase reporter, luminescence, 16 h; 330,000 compounds, 1.3% hits; note: % of control where 0% means no effect; nearly all actives have a fitted effect of over 60% in size
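Quantitative HTS format in 1536-well plates. HEK293T ELG1-luciferase reporter cells receive test compound and are incubated 16 hr at 37 °C, 5% CO2; ONE-Glo added, 30 min room temperature, then luminescence read.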
Rab9 promoter act: activates the Rab9 promoter; Huh7 Rab9 promoter-luciferase reporter, luminescence, 24 h; Potency, µM (top dose mostly 9.22 µM), for the others: at the highest dose activation, negative = inhibition, actives largely listed as activators; 320,000 compounds, 2.8% hits; note: % of control where 0% means no effect; nearly all actives have a fitted effect of over 60% in size
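Luminescence from Amplite-detected luciferase (10 minutes, ambient) reports Rab9 promoter activation. Before that, stable Rab9-luciferase Huh7 cells (1500/well, reduced-serum OP-MEM I plus 10% FBS) were exposed to compound for 24 hours at 37C.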
Luc counter: Kinase-Glo luciferase inhibition (counter-screen). Q27757. Kinase-Glo luciferase, ATP luminescence, 8 min. Potency, µM (top dose mostly 38.3 µM), without a hit: at the top dose activity change, negative = inhibition, actives largely listed as inhibitors. 200,000 compounds, 0.28% hits; note: % is set by controls: 0 for no effect and ±100 for the full control effect; nearly all actives have a fitted effect of over 60% in size
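Substrate mix (final 50 mM imidazole pH 7.2, 50 mM KCl, 7 mM MgCl2, 10 uM ATP, 0.01% Tween 20, 0.05% BSA) plus pin-tool compound, then Kinase-Glo detection mix; 8 min ambient, luminescence read.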
SMN2 splice enh: SMN2 splice variant enhancement; HEK293 SMN2-luciferase splicing reporter, luminescence, 30-36 h; Potency, µM (series often up to 46.1 µM), inactives show at the highest dose activity change, positive = activation, hits mostly activators; 210,000 compounds, 2.8% hits; AID 1458; note: % of control where 0% means no effect; nearly all actives have a fitted effect of over 55% in size
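qHTS luciferase splicing reporter: luminescence rises when SMN2 exon 7 is included in transfected HEK293 cells. Compound exposure lasted 30-36 h at 37C, with 4.5 mM final sodium butyrate as control, followed by a ONE-Glo read.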
NPC1 prom act: activators of NPC1 promoter | Potency, µM (titrated, usually from 9.22 µM), for inactives: at the highest dose activation, most hits filed as activators | 320,000 compounds, 2.4% hits | AID 485313 | Huh7 NPC1 promoter luciferase reporter, 24 h; note: % of control where 0% means no effect; nearly all actives have a fitted effect of over 60% in size
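Quantitative HTS used a cell-based reporter: Huh7 cells stably bearing the NPC1 promoter upstream of luciferase were treated with compounds for 24 h, and promoter activation was read as luminescence.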
FLuc modulator: firefly luciferase modulation, counter-screen for miR-21 project; 360,000 compounds, 6.9% hits; Potency, µM (top dose mostly 57.5 µM), for inactives: at the top dose activity change, negative = inhibition, usual class: inhibitors; purified FLuc, Km substrates, luminescence inhibition; P08659;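 note: plate controls were vehicle for no effect and reference inhibitor for full effect; nearly all actives have a fitted effect of over 55% in size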
Target sequence (P08659 whole entry, looked up): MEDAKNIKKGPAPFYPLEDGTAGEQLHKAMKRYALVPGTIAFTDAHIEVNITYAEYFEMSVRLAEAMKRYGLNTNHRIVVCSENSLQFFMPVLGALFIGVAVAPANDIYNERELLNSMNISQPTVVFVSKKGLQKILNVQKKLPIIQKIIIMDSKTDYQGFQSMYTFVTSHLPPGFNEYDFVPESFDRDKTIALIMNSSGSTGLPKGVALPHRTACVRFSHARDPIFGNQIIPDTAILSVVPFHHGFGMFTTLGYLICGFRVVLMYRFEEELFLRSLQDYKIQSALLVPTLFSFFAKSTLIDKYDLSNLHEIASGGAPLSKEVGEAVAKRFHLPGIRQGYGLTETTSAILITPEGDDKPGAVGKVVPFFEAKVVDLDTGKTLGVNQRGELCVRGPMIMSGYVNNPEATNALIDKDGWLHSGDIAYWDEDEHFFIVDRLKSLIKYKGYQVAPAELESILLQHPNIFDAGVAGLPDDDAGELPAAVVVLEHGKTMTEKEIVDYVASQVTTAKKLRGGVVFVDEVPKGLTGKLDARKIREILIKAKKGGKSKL
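Purified P. pyralis luciferase, 10 nM final, with Km-level 10 uM D-luciferin and 10 uM ATP in 50 mM Tris acetate pH 7.5, 10 mM Mg acetate, 0.01% Tween-20, 0.05% BSA; 6-point qHTS titration about 60 µM downward; luminescence read.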
Active calls of the source: *; [ ] = remark or other dose. Only some compounds are listed: those with a hit (about 7.3% of all), similar ones and a draw of the others. Calls come from the whole dose curve; as a rule, active = well fitted curve in the direction sought with a large enough effect; inconclusive = small, poorly fitted or top-dose-only effect, or another doubt; inactive = no such curve, though single readings can be large; an effect the other way counts as inactive or inconclusive. Potency is the fitted concentration of half-maximal effect.

Results for COc1ccc(C2/C=C\CN(C(=O)Nc3ccccc3-c3ccccc3)CC(=O)N2Cc2ccc(F)cc2)cc1 (stereo not drawn) ?
ELG1 genotoxic: -4.8%; Rab9 promoter act: -2.2%; NPC1 prom act: 2.0%; FLuc modulator: 1.5%

What do the screens show for `Cc1ccc(NC(=O)NCCN2C(=O)C3C4C=CC(C4)C3C2=O)cc1` (stereo not drawn)?
ELG1 genotoxic: 7.31µM*; Rab9 promoter act: 1.58µM*; Luc counter: 1.2%; SMN2 splice enh: 11.2µM*; NPC1 prom act: 2.51µM*; FLuc modulator: 16.9µM*

How did COc1ccc(N/C=C\C(=O)c2ccc(Br)cc2)cc1OC do in these assays?
ELG1 genotoxic: 14.9%; Rab9 promoter act: inconclusive; Luc counter: -1.8%; SMN2 splice enh: inconclusive; NPC1 prom act: inconclusive; FLuc modulator: inconclusive

Results for O=C(Oc1ccc2c(c1)OCC2=O)c1ccccc1 ?
ELG1 genotoxic: 1.2%; Rab9 promoter act: 0.5%; Luc counter: -1.9%; SMN2 splice enh: 11.4%; NPC1 prom act: -0.5%; FLuc modulator: 26.9µM*

What do the screens show for `Cc1ccc(NC(=O)CCn2c(=S)oc3ccccc32)cc1`?
ELG1 genotoxic: 10.0%; Rab9 promoter act: -1.1%; Luc counter: 5.6%; SMN2 splice enh: 8.8%; NPC1 prom act: -2.5%; FLuc modulator: 0.0%

What do the screens show for `Cc1ccc(S(=O)(=O)Nc2ccc3c(c2)n(C)c(=O)n3C)c(C)c1`?
ELG1 genotoxic: inconclusive; Rab9 promoter act: -7.7%; Luc counter: 0.1%; NPC1 prom act: -0.6%; FLuc modulator: -7.9%

Results for O=C(CCSc1ccc(Cl)cc1)c1ccco1 ?
ELG1 genotoxic: -8.6%; Rab9 promoter act: -2.1%[1.84 µM]; NPC1 prom act: -2.3%; FLuc modulator: 21.3µM*

Results for O=C(CCNS(=O)(=O)c1ccc2[nH]c(=O)oc2c1)Nc1cccc(Br)c1 ?
ELG1 genotoxic: -2.7%; Rab9 promoter act: 0.3%; NPC1 prom act: -1.7%; FLuc modulator: 3.1%

Results for Cc1cc(N/N=C/c2ccc(O)cc2O)c2ccccc2n1 ?
ELG1 genotoxic: 4.9%; Rab9 promoter act: 0.1%; NPC1 prom act: 8.9%; FLuc modulator: 1.2%

What do the screens show for `COc1ccccc1C(=O)Nc1nsc(-c2ccccc2)n1`?
ELG1 genotoxic: inconclusive; Rab9 promoter act: 1.58µM*; NPC1 prom act: inconclusive; FLuc modulator: 4.26µM*

Results for CN(Cc1ccon1)Cc1cn(C)nc1-c1cccc(Cl)c1 ?
ELG1 genotoxic: inconclusive; Rab9 promoter act: inconclusive; Luc counter: -1.3%; NPC1 prom act: inconclusive; FLuc modulator: 5.36µM*

How did COCC1CCN(C(=O)C2CCC(=O)N(C3CCCC3)C2)CC1 (stereo not drawn) do in these assays?
ELG1 genotoxic: 5.5%; Rab9 promoter act: 5.3%; NPC1 prom act: -3.5%; FLuc modulator: -13.7%

What do the screens show for `O=C(Nc1cccc(Cl)c1)c1ccc2ncsc2c1`?
ELG1 genotoxic: inconclusive; Rab9 promoter act: 3.55µM*; NPC1 prom act: 3.98µM*; FLuc modulator: 19µM*

How did Cc1ccc2nc(-c3ccc(NC(=O)c4ccc(N)cc4)c(S(=O)(=O)O)c3)sc2c1 do in these assays?
Luc counter: 0.4%[7.66 µM]; SMN2 splice enh: 3.98µM*

What do the screens show for `CC(/C=N/NC(=O)c1cc(C(C)(C)C)[nH]n1)=C\c1ccccc1`?
ELG1 genotoxic: -3.2%; Rab9 promoter act: -0.6%; Luc counter: 0.2%; SMN2 splice enh: 16.0%; NPC1 prom act: -1.5%; FLuc modulator: inconclusive

What do the screens show for `Cc1ccc(C)c(/C=N/Nc2nc3ccccc3c(=O)n2O)c1`?
ELG1 genotoxic: 3.9%; Rab9 promoter act: 2.3%; NPC1 prom act: 5.6%; FLuc modulator: 13.5µM*

How did CSCCNC(C)=O do in these assays?
ELG1 genotoxic: 3.6%; Rab9 promoter act: -1.7%; Luc counter: -0.5%; SMN2 splice enh: 0.8%; NPC1 prom act: -0.9%; FLuc modulator: -0.7%

Results for COc1ccc(C(=O)C(C)OC(=O)c2cccc(S(=O)(=O)Nc3cc(Cl)c(OC)cc3OC)c2)cc1 (stereo not drawn) ?
ELG1 genotoxic: 2.4%; Rab9 promoter act: -16.5%; Luc counter: 1.6%; SMN2 splice enh: -49.9%; NPC1 prom act: -7.3%; FLuc modulator: -1.9%

How did Cc1ccc(NC(=S)NC(=O)Cc2ccccc2)c(O)c1 do in these assays?
ELG1 genotoxic: 6.2%; Rab9 promoter act: 3.2%; NPC1 prom act: 22.2%; FLuc modulator: 15.1µM*

What do the screens show for `O=C(NCc1ccccc1CN1CCCCC1)c1ccc(Cl)cc1N1CCCC1=O`?
ELG1 genotoxic: 1.1%; Rab9 promoter act: -5.5%; NPC1 prom act: -3.6%; FLuc modulator: 2.9%

Results for COc1cc(/C=C2\SC(c3ccc(C)cc3)=NC2=O)cc(OC)c1O ?
ELG1 genotoxic: 2.7%; Rab9 promoter act: -17.7%; Luc counter: -25.9%; SMN2 splice enh: 26.7%; NPC1 prom act: -2.4%; FLuc modulator: 6.75µM*

How did CC(=O)c1cc2c(=O)c3cc(C)ccc3oc2nc1C do in these assays?
ELG1 genotoxic: 10.3µM*; Rab9 promoter act: 3.55µM*; Luc counter: inconclusive; SMN2 splice enh: 12.6µM*; NPC1 prom act: inconclusive; FLuc modulator: 8.49µM*

Results for COc1c(C(=O)Nc2nnc(C3CC3)s2)csc1Cl ?
ELG1 genotoxic: inconclusive; Rab9 promoter act: 3.98µM*; NPC1 prom act: 4.47µM*; FLuc modulator: inconclusive

Results for CC1CCN(Cc2ccc(NC(=O)C3CCN(c4nnc(-n5cccc5)s4)CC3)cc2)CC1 ?
ELG1 genotoxic: inconclusive; Rab9 promoter act: -9.8%; Luc counter: 4.3%; SMN2 splice enh: -18.8%; NPC1 prom act: -1.2%; FLuc modulator: 0.4%

How did COc1ccc(C(=O)/C=C/N(C)C)cc1OC do in these assays?
ELG1 genotoxic: 1.6%; Rab9 promoter act: -5.2%; Luc counter: -7.5%; SMN2 splice enh: 4.3%; NPC1 prom act: -0.8%; FLuc modulator: 4.9%

How did CC(=O)Nc1ccc(Nc2nc(-c3sc(C)nc3C)cs2)cc1 do in these assays?
ELG1 genotoxic: -8.5%; Rab9 promoter act: -0.9%; NPC1 prom act: -5.0%; FLuc modulator: 21.3µM*

How did O=C(/C=C/Nc1ccc(Br)cc1F)c1ccco1 do in these assays?
ELG1 genotoxic: 0.326µM*; Rab9 promoter act: 0.708µM*; Luc counter: 12.6µM*; SMN2 splice enh: 1.12µM*; NPC1 prom act: 1.12µM*; FLuc modulator: 0.239µM*

What do the screens show for `COc1ccc2[nH]c3c(=O)n(Cc4ccncc4)cnc3c2c1`?
ELG1 genotoxic: 3.5%; Rab9 promoter act: 0.8%; NPC1 prom act: 1.1%; FLuc modulator: 1.1%
